The text below walks through data of PubChem BioAssay AID2401 (Southern Research Specialized Biocontainment Screening …, 2010).

The structures appear in SMILES notation. Out of some 2,200 compounds screened, about 530 (24%) were called active.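 How the source made its calls: active means inhibition above a set limit at one or more concentrations of the dose series; inactive means inhibition under that limit at every dose.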 These entries were drawn from the full list. Measured potencies and affinities stand elsewhere.

The test can be described thus: nmpC-GFP reporter counter-screen in S. Typhimurium, dose response, counter-screen for PhoP regulon inhibitor project, Salmonella Typhimurium, GFP fluorescence (AID 2401).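 Further: S. typhimurium with Mg-insensitive nmpC-GFP reporter grown at 10 µM Mg2+; drop in reporter fluorescence reflects general culture growth inhibition.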 The following applies: 4 h; series mostly up to 150 µM.
As to `COc1ccc(OC)c(NC(=O)c2ccccc2NS(=O)(=O)c2cccc3cccnc23)c1`, the result was inactive.
The result for `Nc1nnc(SCc2ccc3c(c2)OCO3)s1` reads “inactive”; that for `CCOC(=O)C(NS(=O)(=O)c1ccccc1)(C(F)(F)F)P(=O)(OCC(C)C)OCC(C)C` (stereo not drawn), “inactive”; that for `c1ccc(-c2cc(CSc3nc4ccccc4[nH]3)on2)cc1`, “inactive”.
The result for `Cc1ccc(N=Cc2sc(O)c3ccccc23)cc1` reads “inactive”; that for `N=c1sccn1CC(=O)Nc1ccccc1Oc1ccccc1`, “inactive”.
The result for `O=C(NCCNc1ccc([N+](=O)[O-])cc1C(F)(F)F)c1ccccc1F` reads “inactive”.
In the case of `O=C(NCCNc1ccc([N+](=O)[O-])cc1C(F)(F)F)c1ccc(F)cc1`, the result was inactive.
The result for `O=C(NCC(=O)N(c1cccnc1)C(C(=O)NCc1ccco1)c1ccccc1)c1ccco1` (stereo not drawn) reads “inactive”; that for `COc1ccc(N2C(=O)[C@@H]3[C@H](C2=O)[C@H]2c4ccccc4C=CN2[C@@H]3C(=O)Nc2ccccc2)cc1`, “inactive”.
Under `CCCc1cc(C(=O)Cc2ccc(C(=O)OCC)o2)c(O)cc1O` stands “inactive”; under `CCOc1ccccc1NS(=O)(=O)c1ccc(Br)s1`, “inactive”; under `O=C(Oc1ccc(N(Cc2cccs2)C2=NS(=O)(=O)c3ccccc32)cc1)c1ccc(Cl)cc1`, “inactive”.
Under `COc1ccc2c(c1)CC/C(=C\Nc1ccc3c(c1)OCO3)C2=O` stands “inactive”; under `CCN(CC)CCNC(=O)c1cn(CC)c2cc(N3CCN(C(=O)c4ccco4)CC3)c(F)cc2c1=O`, “inactive”.
Consider `CN(C)CCNC(=O)c1ccc(COCC(F)(F)F)cc1`, for which the call was inactive.
The result for `COC(=O)COc1ccc(S(=O)(=O)Nc2ccccc2SC)cc1` reads “inactive”; that for `Cc1cc(CNC(=O)Nc2ccc3c(c2)OCO3)nn1C`, “inactive”; that for `O=C(NCc1cn2ccsc2n1)Nc1ccc(Cl)cc1`, “inactive”.
Under `Oc1ccc(Nc2nc(-c3cccs3)cs2)cc1` stands “inactive”; under `CC(C)c1ccc(NC(=O)N(CCc2nc3ccccc3[nH]2)C2CCCC2)cc1`, “inactive”.
Regarding `Brc1ccc2cccnc2c1`, the compound was called inactive.
Under `O=C1C2C3c4ccccc4C(c4ccccc43)C2C(=O)N1c1cccc2cccnc12` (stereo not drawn) stands “inactive”.
Under `C/C(=N/Nc1nc(-c2ccccc2)cc(-c2ccc(F)cc2)n1)c1cccc(N)c1` stands “inactive”; under `CC(=O)Nc1c(C#N)c(C(C)(C)C)cn1C`, “inactive”.
Regarding `CCOc1cc(C2C(C(=O)OC)=C(C)N=C3SCCC(=O)N32)ccc1OC(C)=O` (stereo not drawn), the compound was classed as inactive.
Under `O=C(NCc1ccc2c(c1)OCO2)c1ccc(-n2cnnn2)cc1` stands “inactive”; under `CCCN1C(=O)SC(CC(=O)Nc2ccc(Br)cc2)C1=O` (stereo not drawn), “inactive”; under `CCn1c(C)cc(=S)c2ccccc21`, “inactive”.
Under `O=C(NCCCN1CCCC1=O)c1ccc(Cl)c(NS(=O)(=O)c2ccc(F)cc2)c1` stands “inactive”.
Under `CC1CCCCN1Cc1cnc(Cl)s1` (stereo not drawn) stands “inactive”; under `Oc1ccc(Br)cc1-c1ccn[nH]1`, “inactive”; under `Cc1ccc(N(CC(=O)Nc2cccc(C)c2)S(=O)(=O)c2cccc3nonc23)cc1`, “inactive”.
In the case of `Cc1ncc(C23CC4CC(CC(C4)C2)C3)[nH]1`, the compound was called inactive.
In the case of `O=C1C2=C(NC(=S)NC2c2ccc(Cl)cc2)NC(c2ccc(Cl)cc2)N1c1ccc(Cl)cc1` (stereo not drawn), the compound was classed as inactive.
The result for `Cc1ccc(C=Nc2ccccc2C(N)=O)cc1` reads “inactive”; that for `CC(C)CCn1c(SCC(=O)N2CC(=O)Nc3ccccc32)nc2scc(-c3cccs3)c2c1=O`, “inactive”; that for `c1coc(CNc2ncnc3ccccc23)c1`, “inactive”.
Under `C=CCNc1ncnc2ccc(Br)cc12` stands “inactive”; under `CCOC(=O)N1CCN(S(=O)(=O)c2ccc(C(=O)NNc3nc4cc(C)cc(C)c4s3)cc2)CC1`, “inactive”; under `c1ccc(CN2CCN(c3nc(-c4ccccc4)nc(-n4ccnc4)n3)CC2)cc1`, “inactive”.
The result for `CCCOC(=O)Oc1ccc2c(=O)c(Oc3cc(C)cc(C)c3)coc2c1` reads “inactive”; that for `Cc1ccccc1NC(=S)NC1CCN(Cc2ccccc2)CC1`, “inactive”; that for `OC1(c2ccc3ccccc3c2)CCN(Cc2ccccc2)C1` (stereo not drawn), “inactive”.
`O=C1c2cccc(OCC(=O)N3N=C(c4cccs4)CC3c3ccc(F)cc3)c2CCN1Cc1cccnc1` (stereo not drawn): the call was inactive.
The result for `COc1ccc(O)c(/C=c2/sc3nc4cc(C)c(C)cc4n3c2=O)c1` reads “inactive”; that for `Cc1ccc2c(CN3CCC(C)CC3)cc(=O)oc2c1`, “inactive”.
Under `O=C(Cn1cnc2ccccc2c1=O)NCc1ccco1` stands “inactive”; under `CCn1nc(C(=O)OC(C(=O)c2c[nH]c3ccccc23)c2ccccc2)c2ccccc2c1=O` (stereo not drawn), “inactive”; under `Cc1ccc(C)c(C(=O)NCc2ccncc2)c1`, “inactive”.
Under `CCOC(=O)c1ccc(N2CCN(c3ccc(F)cc3)CC2)c(NC(=O)Nc2cccc(OC)c2)c1` stands “inactive”.
Turning to `CCN(CC)CCN(Cc1cc2cc3c(cc2[nH]c1=O)OCCO3)C(=O)NC1CCCCC1`, the compound was classed as inactive.
The result for `N#Cc1c(-c2ccccc2)ccn(Cc2cccc(Cl)c2)c1=O` reads “inactive”; that for `CSc1nnc(NC(=O)CCc2ccccc2)s1`, “inactive”.
Under `O=C(CSc1nc(Nc2ccccc2)nc(N2CCOCC2)n1)Nc1ccc([N+](=O)[O-])cc1` stands “inactive”; under `O=C(Nc1cc(C(F)(F)F)ccc1Cl)C(NCc1ccccc1)c1ccccc1` (stereo not drawn), “inactive”.
Under `O=C(NNc1nc(-c2ccccc2)cs1)c1ccccc1` stands “inactive”.
For `O=C(NC1CCCC1)c1ccc(Cl)s1`, the call was inactive.
The result for `COc1ccc(C2=Nc3cccc4cccc(c34)N2)cc1` reads “inactive”.
Under `CCN(CC)S(=O)(=O)c1ccc(C(=O)N2CCN=C2SCc2cccnc2)cc1` stands “inactive”; under `Cc1cc(C)n2c(SCC(=O)NCc3ccco3)nnc2n1`, “inactive”.
Under `Cc1ccc2nc(-c3ccc(Br)o3)oc(=O)c2c1` stands “inactive”; under `NC1=NC(=Nc2ccc(Br)cc2)c2ccccc21`, “inactive”.
As for `Cn1cnnc1SCC(=O)Nc1cccc(C(=O)O)c1`, the result was inactive.
Under `COc1ccc2nc(-c3ccccc3)cc(OC)c2c1` stands “inactive”; under `Nc1c(C(=O)Nc2ccc(F)cc2)sc2nc(-c3ccco3)ccc12`, “inactive”; under `Cc1cccc(-n2c(N)cc(=O)[nH]c2=S)c1`, “inactive”.
Under `COc1ccc(OCCSc2nnc(-c3ccc(OC)cc3)n2N)cc1` stands “inactive”; under `CCOC(=O)N1CCN(S(=O)(=O)c2ccc(C(=O)NNc3nc4c(C)cc(C)cc4s3)cc2)CC1`, “inactive”.
Under `O=C(Nc1ccc(S(=O)(=O)N2CCCC2)cc1)c1ccc(CN2CCc3ccccc3C2)cc1` stands “inactive”.
Turning to `c1ccc2c(c1)CCN(c1ncnc3c1[nH]c1ccccc13)C2`, the compound was classed as inactive.
As for `O=C(C(=O)N1CCc2ccccc2C1)N1CCc2ccccc2C1`, the compound was classed as inactive.
Take `Oc1ccc(NCc2ccccc2OCc2ccccc2F)cc1`: the call was inactive.
